The text below walks through data of PubChem BioAssay (EPA / NIEHS).

More than one record can exist for a structure, and the calls need not agree. Activity calls are given as the source filed them. How the source made its calls: active means hit-call score of the fitted dose curve at least 0.9, where 1 is the maximum; inactive means score below 0.9.

Read-out in the test: Collagen I, COL1A1 (gene 1277)
The experiment in a line: BSK_hDFCGF_CollagenI: BioMAP Diversity Plus: hDFCGF Assay for Collagen I Biomarker Activity (AID 2284250). The settings on record: primary human foreskin fibroblasts. The protocol: BSK_hDFCGF is a cell-based, multiplexed-readout assay that uses foreskin fibroblast, a human skin primary cell, with measurements taken at 24 hours after chemical dosing in a 96-well plate.BSK_hDFCGF_CollagenI is an assay component measured in the BSK_hDFCGF assay. It measures Collagen I antibody related to regulation of gene protein expression using ELISA technology.Data from the assay component BSK_hDFCGF_CollagenI was analyzed at the endpoint, BSK_hDFCGF_CollagenI, in the positive analysis fitting direction relative to DMSO as the negative control and baseline of activity. Using a type of binding reporter, gain or loss-of-signal activity can be used to understand protein changes. To generalize the intended target to other relatable targets, this assay endpoint is annotated to the 'cell adhesion molecules' intended target family, where the subfamily is 'collagen'.
The levels of cell surface (or secreted, indicated by the prefix "s") biomarker endpoints were measured by ELISA. Overt cytotoxicity to cells in confluent adherent cultures (all systems other than the BT system) was assessed by measuring total protein levels using sulforhodamine B (SRB) staining in parallel cultures at the time of biomarker measurements, indicated as SRB endpoints. For proliferation assays for adherent cell types, individual cell types are cultured at sub-confluence and relative cell numbers quantified by SRB staining at time points optimized for each system (48 h: 3C and CASM3C systems; 72 h: BT and HDF3CGF systems; 96 h: SAg system). SRB was performed by staining cells with 0.1% SRB after fixation with 10% TCA and reading wells at 560 nm.Viability and proliferation of PBMC (T cells) was quantified by Alamar Blue reduction for the SAg and BT systems. For PBMC viability (referred to as PBMC Cytotoxicity within the assay endpoint names), cells were plated (75,000/well in a 96-well plate) and then chemical samples added for 1 h before addition of activators, SEB and TSST-1 (20 ng/mL final concentration each). Cells were incubated for 90 h. Then, Alamar Blue (20 uL/well) (Invitrogen, Cat DAL1100) was added for 6 h, and the plates were read with a fluorescence microplate reader at 546/580 nm (excitation/emission). For PBMC proliferation, cells were plated and activated as above but incubated for only 16 h prior to addition of Alamar Blue. Plates were read after 6 h.
Consider `FC(F)(F)C(F)(F)C(F)(F)C(F)(F)C(F)(F)C(F)(F)C(F)(F)I`, for which the outcome was inactive.
Still for that read-out and setting: with `OCC(F)(F)C(F)(F)C(F)(F)F` the entry was “inactive”; with `OCCCC(F)(F)C(F)(F)C(F)(F)F`, “inactive”.
By AC50 is commonly meant the concentration giving half of the maximal activity seen. On to `N=C(N)C(F)(F)C(F)(F)C(F)(F)C(F)(F)C(F)(F)C(F)(F)C(F)(F)F`, for which the concentration at half-maximal activity (AC50) is 30 µM (active) and the outcome was inactive.
As to `OCC(F)(F)C(F)(F)C(F)(F)C(F)F`, the outcome was inactive.
On the same count and under the same terms, with `C=CC(F)(F)C(F)(F)C(F)(F)C(F)(F)C(F)(F)C(F)(F)C(F)(F)C(F)(F)F` the entry was “inactive”; with `O=C(O)C(F)(F)C(F)(F)C(F)F`, “inactive”; with `FC(F)(F)C(F)(F)C(F)(F)C(F)(F)C(F)(F)C(F)(F)CCS`, “inactive”.
On the same count and under the same terms, with `C=CC(F)(F)C(F)(F)C(F)(F)C(F)(F)C(F)(F)C(F)(F)C(F)(F)C(F)(F)C=C` the entry was “inactive”; with `O=C(O)C(F)(F)C(F)(F)C(F)(F)C(F)(F)C(F)(F)C(F)(F)C(F)(F)C(F)(F)Cl`, “inactive”.
On the same count and under the same terms, with `OCC(F)(F)C(F)(F)C(F)(F)C(F)(F)C(F)(F)C(F)(F)F` the entry was “inactive”; with `FC(F)(F)C(F)(F)C(F)(F)CI`, “inactive”; with `O=P(O)(O)OCCC(F)(F)C(F)(F)C(F)(F)C(F)(F)C(F)(F)C(F)(F)F`, “inactive”.
For `C=C(C)C(=O)OCC(F)(F)C(F)(F)C(F)(F)C(F)(F)C(F)(F)C(F)(F)C(F)(F)F`, the outcome was inactive.
`FC(F)(F)C(F)(F)C(F)(F)C(F)(F)CCI`: the outcome was inactive.
For `O=C(O)C=C(C(F)(F)F)C(F)(F)F`, the outcome was inactive.
On the same count and under the same terms, to `O=C(O)C(F)(F)C(F)(F)C(F)(F)C(F)(F)C(F)(F)C(F)(F)C(F)(F)C(F)(F)C(F)(F)C(F)F` belongs “inactive”; to `CC(C)(C)C(=O)CC(=O)C(F)(F)C(F)(F)C(F)(F)F`, “inactive”.
As for `FC(F)(F)C(F)(F)C(F)(F)C(F)(F)C(F)(F)C(F)(F)CC1CO1` (stereo not given), the result was inactive.
The same measure, in the same setting: with `C=C(C)C(=O)OCC(F)(F)C(F)(F)C(F)(F)F` the entry was “inactive”; with `CCO[Si](CCC(F)(F)C(F)(F)C(F)(F)C(F)(F)C(F)(F)C(F)(F)F)(OCC)OCC`, “inactive”.
Same read-out and setting: to `FC(F)(Br)C(F)(F)C(F)(F)C(F)(F)C(F)(F)C(F)(F)Br` belongs “inactive”; to `O=C(CC(=O)C(F)(F)C(F)(F)F)C(F)(F)F`, “inactive”.
Still for that read-out and setting: to `FC(F)(F)C(F)(F)C(F)(F)C(F)(F)C(F)(F)CCI` belongs “inactive”; to `O=C(O)C(F)(F)C(F)(F)C(F)(F)F`, “inactive”.
Turning to `O=S(=O)(O)C(F)(F)C(F)(F)C(F)(F)C(F)(F)C(F)(F)C(F)(F)C(F)(F)F`, the outcome was inactive.
As to `CCCCC(CC)COP(=O)(O)OCC(CC)CCCC` (stereo not given), the outcome was inactive and the AC50 is 20 µM (active).
For `O=C(Cl)C(F)(F)C(F)(F)C(F)(F)C(F)(F)C(F)(F)C(F)(F)C(F)(F)C(F)(F)F`, the result was inactive.
Same read-out and setting: with `CCCCCCCCC(F)(F)C(F)(F)C(F)(F)C(F)(F)C(F)(F)C(F)(F)F` the entry was “inactive”; with `O=C(O)C(F)(F)C(F)(F)C(F)(F)C(F)(F)F`, “inactive”.
Regarding `O=C(O)C(F)(F)C(F)(F)OC(F)(F)F`, the result was inactive.
Turning to `O=C(O)C(F)(OC(F)(F)C(F)(OC(F)(F)C(F)(F)C(F)(F)F)C(F)(F)F)C(F)(F)F` (stereo not given), the result was inactive.
Same read-out and setting: to `C=CC(=O)OCC(F)(F)C(F)(F)C(F)(F)C(F)(F)C(F)(F)C(F)(F)C(F)(F)F` belongs “inactive”; to `COC(=O)CCC(F)(F)C(F)(F)C(F)(F)C(F)(F)F`, “inactive”; to `C=CC(=O)OCC(F)(F)C(F)(F)C(F)(F)C(F)(F)COC(=O)C=C`, “inactive”.
On to `FC(F)(F)C(F)(F)C(F)(F)C(F)(F)C(F)(F)C(F)(F)C(F)(F)Br`, for which the result was inactive.
Still for that read-out and setting: with `OCC(F)(F)C(F)(F)C(F)(F)C(F)(F)C(F)(F)C(F)F` the entry was “inactive”; with `O=C(O)C(F)(F)C(F)(F)C(F)(F)C(F)(F)C(F)(F)C(F)(F)C(F)(F)C(F)(F)C(F)(F)C(F)(F)C(F)(F)C(F)(F)F`, “inactive”.
